# From PubChem BioAssay
# Most compounds without a hit are left out; they make up all but 2.9% or so of the library.
# Bim-Mcl-1: inhibitors of Bim peptide binding to Mcl-1, primary screen, biochemical, bead-based flow cytometry, multiplex; inhibition, % at 10 µM; Induced myeloid leukemia cell differentiation protein Mcl-1 (Homo sapiens), Q07820; 190,000 tested, 0.1% active; Bim peptide-Mcl-1 binding; in the data active = inhibition above about 40%
# Target sequence (Q07820 whole entry, looked up): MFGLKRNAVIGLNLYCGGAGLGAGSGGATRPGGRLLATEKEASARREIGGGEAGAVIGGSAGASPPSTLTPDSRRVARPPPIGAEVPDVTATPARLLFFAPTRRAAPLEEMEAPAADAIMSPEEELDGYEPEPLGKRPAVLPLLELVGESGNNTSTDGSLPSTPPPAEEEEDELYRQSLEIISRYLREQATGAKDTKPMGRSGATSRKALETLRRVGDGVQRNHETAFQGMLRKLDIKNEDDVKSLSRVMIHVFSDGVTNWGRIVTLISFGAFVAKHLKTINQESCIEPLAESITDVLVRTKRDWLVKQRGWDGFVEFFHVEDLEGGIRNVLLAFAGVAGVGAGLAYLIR
# Hck-Nef inh: inhibitors of Nef-activated human Hck kinase, primary screen, biochemical, Z-Lyte FRET, 384-well, Hck-YEEI | inhibition, % at 20 µM | Recombinant Hck-YEEI plus Nef, Z-Lyte FRET kinase assay | 220,000 tested, 0.68% active;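 active = Hck-Nef kinase inhibition above about 50%, limit read from the data; inactive = inhibition below that limit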
# Mcl1 Noxa PPI: Mcl-1/Noxa binding inhibitors, primary screen, biochemical, TR-FRET, 1536-well | TR-FRET Mcl-1/Noxa peptide binding, 2 h | inhibition, % at 21.7 µM | Induced myeloid leukemia cell differentiation protein Mcl-1 (Homo sapiens), Q07820 | AID 1022, 2008 | 220,000 tested, 1.5% active;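 active = compounds that cut the protein-peptide binding signal by more than 50% relative to plate controls in a single-dose test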;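 note: His-tagged Mcl-1 with rhodamine Noxa BH3 peptide and terbium anti-His antibody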
# Mcl1-Bid inh: Mcl-1/Bid binding inhibitors, primary screen, biochemical, TR-FRET, 1536-well; TR-FRET Mcl-1/Bid-Dy647 peptide binding; 220,000 tested, 0.97% active; AID 1021, 2008; inhibition, % at 21.7 µM;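 active = compounds that cut the binding signal by more than half at the single screening dose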;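 note: His-tagged Mcl-1 with europium anti-His antibody binding Bid BH3 peptide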
# Pf gamet viab: late stage P. falciparum gametocyte viability inhibitors, primary screen, ATP luminescence, HTS | 150,000 tested, 0.065% active | inhibition, % at 10.9 µM | AID 743093, 2013 | P. falciparum stage V gametocytes, 24 h;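 active = inhibition above the mean plus 3 SD of compounds within the control limits, set per campaign, cut at about 38% in these data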
# 14-3-3 Bad inh: inhibitors of 14-3-3 zeta/Bad binding, primary screen, biochemical, TR-FRET, bovine 14-3-3 zeta. 220,000 tested, 0.71% active. AID 781, 2007. TR-FRET 14-3-3zeta/Dy647-pBad peptide displacement, 1 h. inhibition, % at 21.7 µM. 14-3-3 protein zeta/delta (Bos taurus), P63103;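 active = inhibition above about 70%, limit read from the data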
# Target sequence (P63103 whole entry, looked up): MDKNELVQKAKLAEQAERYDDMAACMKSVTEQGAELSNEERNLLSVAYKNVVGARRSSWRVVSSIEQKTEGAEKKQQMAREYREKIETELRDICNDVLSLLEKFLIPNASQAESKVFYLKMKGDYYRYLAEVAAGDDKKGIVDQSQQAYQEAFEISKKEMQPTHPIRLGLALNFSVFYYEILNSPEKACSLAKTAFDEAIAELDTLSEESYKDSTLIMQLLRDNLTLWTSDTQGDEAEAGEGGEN
# Hck Nef conf: retest of Hck:Nef kinase inhibitor hits, confirmation, biochemical, Z-Lyte FRET, 384-well, p-Tyr peptide counterscreen. Recombinant Hck-YEEI:Nef, Z-Lyte FRET kinase assay. shares compounds with Hck-Nef inh. calls only at 10 µM. 1,300 tested, 28% active. AID 463188, 2010;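 active = average inhibition of at least 50%, with Z-scores no higher than 3 in both the phospho-tyrosine peptide and fluorescence counterscreens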
# A number is an active result; 0 = inactive; - = no result shown; + = active, no number; [ ] = remark or other dose.
SMILES,Bim-Mcl-1,Hck-Nef inh,Mcl1 Noxa PPI,Mcl1-Bid inh,Pf gamet viab,14-3-3 Bad inh,Hck Nef conf
CCN(CCO)c1nc(SC)nc2c1sc1nc(-c3ccco3)c3c(c12)CCC3,0,68,99,52,-,0,0
CCC(C)NC(C(=O)Nc1ccc(Cl)c([N+](=O)[O-])c1)c1ccccc1 (centres undefined),0,0,0,0,0,0,-
CC(C)(C)CC(C)(C)c1ccc(OCC(=O)N/N=C/c2ccc(S(=O)(=O)O)o2)cc1,-,57,0,0,0,0,+
O=C(COC(=O)c1cnc(Cl)c(Cl)c1)NCc1cccs1,0,0,0,0,0,0,-
CCCc1cc(NCCCN2CCOCC2)n2c(nc3ccccc32)c1C#N,0,101,0,0,-,0,-
COc1cccc(C(=O)/C=C2\Sc3ccccc3N2C)c1,0,106,0,0,0,0,0
O=C(Oc1ccc(Nc2ncnc3ccccc23)cc1)c1cccnc1,0,85,0,73,0,82,+
O=C(CSc1ncnc2c1oc1ccccc12)Nc1nccs1,0,79.0,0,0,-,0,0
Cc1ccc2occ(C3N[C@H](C(=O)O)CS3)c(=O)c2c1 (some centres undefined),0,73,0,0,-,0,0
COc1ccccc1N1CCN(C2CCN(C(=O)c3cc(OC)c(OC)c(OC)c3)CC2)CC1,0,0,0,0,0,79,-
O=C(O)/C=C/C(=O)Nc1ccc2c(c1)NC(=O)CO2,0,0,50.8,0,0,0,-
C=CCn1cc(/C=C2/NC(=O)NC2=O)c2ccccc21,-,61.2,0,0,0,0,0
Cc1cc2c(n1-c1ccc(Br)cc1)CC(C)(C)CC2=O,0,99.3,0,0,0,0,0
Cc1scc(C(=O)NNC(=O)CCC(=O)O)c1C,0,0,0,0,-,0,-
Fc1ccc(Nc2nc(Oc3ccccc3F)nc(N3CCCC3)n2)cc1,0,0,0,0,-,0,-
O=C(c1cc(-c2ccncc2)nc2ccc(Cl)cc12)N1CCN(C(=O)C2CCCO2)CC1 (centres undefined),0,0,0,0,-,0,-
COc1ccc(NC(=O)CN2C(=O)/C(=C3\SC(=S)N(C4CCS(=O)(=O)C4)C3=O)c3ccccc32)cc1 (centres undefined),-,99,89,91,0,0,+
NS(=O)(=O)c1ccc(N/N=C/c2ccc(O)cc2O)c([N+](=O)[O-])c1,-,93,0,0,0,0,+
COCCn1c(-c2ccco2)csc1=Nc1cccnc1,0,0,0,0,-,0,-
CCc1ccc(NC(=S)Nc2cccc3cnccc23)cc1,0,0,0,0,0,0,-
CN=c1scc(-c2ccccc2F)n1/N=C/c1ccc(O)c(O)c1O,0,122,58,0,0,0,0
COCCCNC(=O)c1cc2c(=O)n3cccc(C)c3nc2n(C(C)C)c1=N,0,167,0,0,-,0,-
S=C(NCc1ccc(Cl)cc1)NC1CCN(Cc2ccccc2)CC1,0,0,0,74.5,0,0,-
Fc1cccc(CN2CCSCC2)c1,-,-,-,-,0,-,-
COc1ccc(S(=O)(=O)Nc2ccc(NC(C)=O)cc2)cc1Cl,0,0,0,0,0,0,-
SMILES,Bim-Mcl-1,Hck-Nef inh,Mcl1 Noxa PPI,Mcl1-Bid inh,Pf gamet viab,14-3-3 Bad inh,Hck Nef conf
CC(C)Oc1ccc(C2CC(=O)N(Nc3ccc([N+](=O)[O-])cc3[N+](=O)[O-])C2=O)cc1 (centres undefined),-,0,0,0,0,0,-
O=C(c1cccs1)N1CCC(N2CCN(c3ccccc3)CC2)CC1,0,0,0,0,-,0,-
CCOc1ccc(NC(=O)COc2ccc(C(=O)NCCc3ccccc3)cc2)cc1,0,0,0,0,0,72.1[fluorescence artefact?],-
Cc1cc(C)c(C)c(OCCCCn2cnc3ccccc3c2=O)c1,0,0,-,0,0,0,-
COc1ccc(S(=O)(=O)N2CCN(CCC(=O)Nc3ccc(F)cc3)CC2)cc1,0,0,0,0,0,0,-
CC(CCc1ccccc1)NC(=O)c1cccc([N+](=O)[O-])c1 (centres undefined),0,0,0,0,-,0,-
COc1ccc(-c2noc(CCC(N)=O)n2)cc1OC,0,0,0,0,-,0,-
O=S1(=O)C=CC(Nc2cccc(Cl)c2)C1 (centres undefined),0,0,0,0,0,0,-
CCc1nc(N[C@H](C(=O)O)C(C)C)c2oc3ccccc3c2n1,-,0,0,0,0,0,-
CC(=O)Nc1ccc(S(=O)(=O)NCC(C)NS(=O)(=O)c2ccc(NC(C)=O)cc2)cc1 (centres undefined),0,0,0,0,0,0,-
Cc1ccc(/C=C2\C(=O)ON=C2c2ccccc2)o1,0,0,0,0,0,0,-
Cc1ccc2nc3c(cc(C(=O)NCC4CCCO4)c(=N)n3CCCOC(C)C)c(=O)n2c1 (centres undefined),0,182,0,0,-,0,0
Cc1ccc(-c2nn3c(C)nnc3s2)cc1NC(=O)c1ccc(-c2ccc(Cl)cc2Cl)o1,0,50.2,0,0,-,85.5[fluorescence artefact?],+
C=CCN=c1scc(C)n1/N=C/c1ccc(O)c(O)c1,0,0,0,0,0,0,-
COc1ccc(NC(=O)c2cc([N+](=O)[O-])ccc2O)cc1,0,52,0,0,0,0,0
CC(=O)Nc1ccc(NC(=O)c2cccc3ccccc23)cc1,-,-,-,-,0,-,-
CSc1ccccc1NC(=O)c1cc(-c2cccnc2)nc2ccc(Br)cc12,0,57,0,64,0,89,0
OC(COC(c1ccccc1)c1ccccc1)CN1CCN(c2ccccn2)CC1 (centres undefined),0,0,0,0,0,0,-
Cc1ccnc(Nc2nc3ccccc3o2)n1,0,0,0,0,-,0,-
C=C(C)COc1ccc(-c2n[nH]c(C)c2-c2ccc(OC)cc2)c(O)c1,0,0,0,0,-,0,-
COC(=O)CN1C(=O)[C@H]2[C@@H](/C=C/c3ccccc3)N3C(=O)CN(CCO)C(=O)[C@@]3(Cc3ccccc3)[C@H]2C1=O,-,-,-,-,0,-,-
CCOC(=O)Cc1c(C)c2c(O)cc(O)cc2oc1=O,0,50.0,0,0,-,0,0
Cc1nc(NC(=O)/C=C/c2ccco2)sc1C,0,0,58,0,-,0,-
CC1=C(C#N)C(=O)NC(=O)/C1=C\c1ccc(-c2cc(C)c(C)cc2[N+](=O)[O-])o1,0,90.8,100.4,91.7,0,0,+
O=C1C=CC(=O)N1c1ccc(Sc2ccc([N+](=O)[O-])cc2)cc1,-,50,73,0,-,0,-
COC(=O)N/N=C\c1cccc(OC(=O)c2cccs2)c1,0,0,0,0,0,0,-
